This is part of a sample that, as a whole, favours compounds with a hit. Of some 83,000 tested, about 20% had one in any assay.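 Cell lines were cultured in 96-well plates, exposed to a single compound concentration, and assessed for percent growth 48 hours later.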 Unmarked numbers belong to inactive results. The source made the active and inactive calls. The calls were made as follows: active = growth percent below 10; inactive = the rest.
Experiments:
Assay in all cases: NCI-60 one-dose screen, 48 h (100 = growth as untreated, 0 = no growth, -100 = all killed)
Settings in all cases: 10 µM
[1] = tested on: RPMI-8226 leukemia
[2] = tested on: OVCAR-8 ovarian
[3] = tested on: OVCAR-5 ovarian
[4] = tested on: OVCAR-4 ovarian
[5] = tested on: SK-OV-3 ovarian
[6] = tested on: IGROV1 ovarian
[7] = tested on: OVCAR-3 ovarian
[8] = tested on: HS 578T breast
[9] = tested on: NCI/ADR-RES ovarian

Structure (SMILES) | growth [1] | growth [2] | growth [3] | growth [4] | growth [5] | growth [6] | growth [7] | growth [8] | growth [9]
O=C(COc1ccc(NC(=O)Nc2ccc(Cl)cc2)cc1)N=Nc1c(O)[nH]c2ccc([N+](=O)[O-])cc12 | 22.3% | 16.1% | 69.4% | -11.6% (active) | 85.2% | 79.5% | -55.9% (active) | 13.7% | 92.6%
O=C(Nc1ccncc1)c1ccc(-n2c(=O)[nH]c3ccccc3c2=O)cc1 | 100% | 96% | 100% | 93.3% | 99.3% | 107% | 113% | 92.4% | 103%
O=C(Nc1nc2ccccc2s1)c1ccc(Br)cc1 | 64.2% | 98.5% | 92.9% | 80.6% | 104% | 75.1% | 111% | 95.5% | 76.7%
O=C(Nc1nc2ccc([N+](=O)[O-])cc2s1)Nc1ccccc1I | -27.9% (active) | 11% | 5.55% (active) | 14.4% | -7.59% (active) | 19.7% | 14.4% | 9.12% (active) | -5.83% (active)
O=C(c1ccc(O)cc1)C1[C@H](c2ccccc2Br)[C@@H](c2ccccc2)NC12C(=O)Nc1ccc(Br)cc12 (stereo not given in full) | 24.6% | 48.6% | 64.1% | 51.4% | 65.2% | 18.4% | 7.23% (active) | 58.5% | 64.9%
Cc1nc2c(cnn2-c2ccccc2)c(=O)n1-c1ccc(NC(=O)c2ccc(F)cc2)cc1 | 35.2% | 63.7% | 97.9% | 40.1% | 111% | 73.5% | 85.4% | 78.7% | 42.8%
CC1(C)CC[C@]2(C(=O)Nc3ccccc3)CC[C@]3(C)C(=CC[C@@H]4[C@@]5(C)CC[C@H](N)C(C)(C)[C@@H]5CC[C@]43C)[C@H]2C1 | 19.7% | -66.5% (active) | 84.4% | 76.8% | 96.5% | 96% | 105% | 93.2% | 66.5%
O=C(CSc1nnc(-c2c[nH]c3ccccc23)n1-c1ccccc1)c1ccc(Cl)cc1 | 83.2% | 24.5% | 90.7% | 14.9% | 72.1% | 51.4% | 73.9% | 33.2% | 5.85% (active)
O=c1oc2ccc(-c3ccc(F)cc3F)cc2c(=O)n1-c1ccc(F)cc1 | -26.9% (active) | 14.7% | 50.8% | 10.8% | -11% (active) | 23.5% | 3.4% (active) | -0.922% (active) | -16.9% (active)
Cc1ccc(-c2cc(-c3cc4ccccc4nc3Cl)[nH]c(=S)n2)cc1 | 64.6% | 68.2% | 87% | 80.6% | 74.2% | 58.7% | 68.4% | 32.2% | 42%
O=C(c1ccc(Cl)cc1)C1[C@H](c2ccccc2Br)[C@@H](c2ccccc2)NC12C(=O)Nc1ccccc12 (stereo not given in full) | 12.3% | 27.4% | 4.22% (active) | 25.9% | 35.9% | 31.3% | 10.5% | 18% | -70% (active)
COc1ccc(OC)c(/C=N/NC(=O)c2ccc3nc(-c4ccc(Cl)cc4)[nH]c3c2)c1 | 37.7% | 82.8% | 104% | 61.1% | 84.9% | 92.2% | 89.2% | 51.2% | 88.8%
CN(C)c1cccc2c(S(=O)(=O)Nc3cccc(-c4csc(NC(=O)CCCCCN5CCN(c6cc7c(cc6F)C(=O)N(C6CCC(=O)NC6=O)C7=O)CC5)n4)c3)cccc12 (stereo not given) | 50.7% | 94.6% | 105% | 66.6% | 86.9% | 96.3% | 99.8% | 70.4% | 98.4%
CC(=C(c1ccc(OCCCN(C)C)cc1)c1ccc(OCCCN(C)C)cc1)c1ccccc1 | -54.4% (active) | -72.7% (active) | -98.5% (active) | -96.9% (active) | -90.3% (active) | -95% (active) | -93.6% (active) | -71.2% (active) | -98.1% (active)
COc1ccc2[nH]c(=O)c(CSc3nccc(-c4ccc(Cl)cc4)n3)cc2c1 | 17.6% | -10.4% (active) | 50.9% | 36.3% | 42.1% | 60.9% | 44.8% | 37.2% | 12.2%
COC[C@@H](CC(C)C)N=C1NC(=O)/C(=C/c2ccc3ncsc3c2)N1 | 4.92% (active) | 13.7% | -21.7% (active) | 40.4% | -0.203% (active) | 8.22% (active) | -38.4% (active) | 11.6% | 9.71% (active)
C=C(C)[C@@H]1CC[C@]2(C)[C@H](CC=C3[C@@H]4CC(C)(C)CC[C@]4(C(=O)N4CCOCC4)CC[C@]32C)[C@@]1(C)CCCN | -51.2% (active) | -66.3% (active) | -98.9% (active) | -89.4% (active) | -94.6% (active) | -91.2% (active) | -84.8% (active) | -63.4% (active) | -59.8% (active)
O=C(Nc1cc(Cl)cc(Cl)c1)Nc1cc(Cl)cc(Cl)c1 | -42.4% (active) | 0.191% (active) | 1.87% (active) | 10.8% | -15.8% (active) | 7.38% (active) | -31.5% (active) | -19.3% (active) | -24.1% (active)
O=C1NC(=NC2CCCCCC2)N/C1=C\c1ccc2ncoc2c1 | 35.9% | 27.3% | 50.3% | 62% | 24.4% | 34.6% | -3.02% (active) | 42% | 41.1%
COc1cc(C2CC(c3ccccc3)=Nc3c(N)nc(N)nc3N2)ccc1Oc1nc(Nc2ccc(F)cc2)nc(N(C)C)n1 (stereo not given) | 13.5% | 40.4% | 85.8% | 35.5% | 87.2% | 50.8% | 36.4% | 48.1% | 36.8%
O=S(=O)(Nc1ncccn1)c1ccc(-n2c(-c3ccccc3)nc(-c3ccccc3)c2-c2ccccc2)cc1 | 71.1% | 97.4% | 104% | 94.1% | 101% | 103% | 113% | 81% | 95.3%
CC(=C(c1ccc(OCCN2CCCCC2)cc1)c1ccc(OCCN2CCCCC2)cc1)c1ccccc1 | -31.3% (active) | 53.5% | 46.3% | 63.8% | 74.6% | 60.7% | 28.3% | 29.5% | 51.6%
CC(C)(C)Nc1nc2cc(Cl)c(Cl)cc2nc1S(C)(=O)=O | 42.3% | 41.3% | 79.3% | -6.34% (active) | 72.8% | 45.2% | -80.3% (active) | 56.8% | 7.99% (active)
O=C(CNc1nc(-c2ccccc2)cs1)Nc1cccc([N+](=O)[O-])c1 | -18% (active) | -11.1% (active) | -92.8% (active) | -45.7% (active) | -22% (active) | -47.4% (active) | -44.6% (active) | -19.2% (active) | -61.4% (active)
C#CCNC(=O)[C@]12CCC(C)(C)C[C@H]1C1=CC[C@@H]3[C@@](C)(CCC#N)[C@H](C(=C)C)CC[C@@]3(C)[C@]1(C)CC2 | 22.2% | 64.2% | 77.4% | 68.2% | 62.6% | 71.9% | 91.8% | 79.4% | 62.5%
